PubChem BioAssay
Values joined by “and” are separate entries in the source; they are usually repeats but may differ in a detail not shown here. Equal values may be shown once. Active and inactive are the calls of the source. Unless noted, no stated cut-off is given here; in the data, active means inhibition above about 80%; inactive means the rest.

How the values were obtained:
[1] = UWB1.289 ovarian carcinoma cell growth inhibition, synergistic combos for chromothripsis tumors, BGB or cisplatin combos (AID 1671456); settings: UWB1.289 ovarian carcinoma cells, stronger effect = higher value;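 further: cells exposed to compound for four days; 0% = vehicle DMSO and 100% = killing by high DMSO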
[2] = LFS_MB_2R medulloblastoma cell growth inhibition, synergistic combos for chromothripsis tumors, cisplatin combos (AID 1671457); settings: LFS_MB_2R medulloblastoma cells, stronger effect = higher value;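 further: cells exposed to compound for four days before readout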
[3] = MDA-MB-436 breast carcinoma cell growth inhibition, synergistic combos for chromothripsis tumors, BGB or cisplatin combos (AID 1671458; call rule not given here;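 further: cells exposed for 96 hours; 0% = vehicle DMSO and 100% = killing by high DMSO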); settings: MDA-MB-436 breast carcinoma growth inhibition, drug combinations, stronger effect = higher value
[4] = UWB1.289_BRCA1 ovarian cancer growth, cell-based, BGB or cisplatin combinations (AID 1671459); settings: UWB1.289 BRCA1 ovarian carcinoma, drug combinations, stronger effect = higher value
[5] = human astrocyte viability loss, single and combined drugs, cytotoxicity control for chromothriptic childhood tumor combination screen, cell-based, BGB or cisplatin IC20 combos (AID 1671460); settings: Human astrocytes, drug combinations, stronger effect = higher value;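 further: cells exposed to compounds for 96 hours before viability readout; 0% = vehicle and 100% = killing control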
[6] = growth inhibition of BT084 medulloblastoma cells, cell-based, ICGC_MB145, cisplatin and BGB IC40 combos (AID 1671461); settings: drug combinations, stronger effect = higher value;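 further: cells exposed to drugs for 96 hours; 0% = vehicle DMSO and 100% = high DMSO full killing control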
[7] = growth inhibition of RCMB18 medulloblastoma cells, cell-based, cisplatin and BGB IC40 combos (AID 1671462); settings: stronger effect = higher value;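 further: cells exposed to compound for four days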
[8] = growth inhibition of CRL1545 osteosarcoma cells, cell-based, cisplatin and BGB IC20 combos (AID 1671464); settings: stronger effect = higher value;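 further: cells exposed to compound for 96 hours before readout; 0% = vehicle DMSO and 100% = high DMSO killing control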
[9] = system: F380Y; test: modulators of BK channel variants, profiling panel, selectivity assay, cell-based, U2OS BacMam, thallium flux, beta subunits (AID 1259406;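 active means thallium flux through the channel raised or lowered by more than 3 SD from vehicle-only wells, actives on both sides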;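 further: initial slope of Thallos dye fluorescence rise after thallium is added; log ratio against the mean of 0.3% DMSO vehicle wells on the same plate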); settings: at 30 µM
[10] = system: F380Y/beta1; test: as above; settings: at 30 µM
[11] = system: F380Y/beta2Delta; test: as above; settings: at 30 µM
[12] = system: F380Y/beta4; test: as above; settings: at 30 µM
[13] = biological target: Calcium-activated potassium channel subunit alpha-1 (Homo sapiens) + Leucine-rich repeat-containing protein 26 (Homo sapiens) (UniProt Q12791+Q2I0M4); test: as above; settings: F380Y/Slo1WT/gamma1, at 30 µM
[14] = system: R275C; test: as above; settings: at 30 µM
[15] = system: R275C/beta1; test: as above; settings: at 30 µM
[16] = system: R275C/beta2Delta; test: as above; settings: at 30 µM
[17] = system: R275C/beta4; test: as above; settings: at 30 µM
[18] = system: R275C/Slo1WT/beta2; test: as above; settings: at 30 µM
[19] = measured here: inhibition with BGB combination, at 0.05 µM
[20] = measured here: inhibition with cisplatin combination, at 0.05 µM
[21] = measured here: combination with cisplatin, at 0.5 µM
[22] = measured here: combination with cisplatin, at 5 µM
[23] = measured here: BGB combination, at 0.5 µM
[24] = measured here: BGB combination, at 5 µM
[25] = measured here: cisplatin combination, at 0.5 µM
[26] = measured here: cisplatin combination, at 5 µM
[27] = BGB combination, concentration series, at 5 µM
[28] = cisplatin combination, concentration series, at 5 µM
[29] = measured here: combo with BGB IC20, at 0.5 µM
[30] = measured here: combo with cisplatin IC20, at 0.5 µM
[31] = cisplatin combination, at 0.5 µM
[32] = measured here: BGB IC40 combination 0.05 uM, at 0.05 µM
[33] = measured here: BGB IC40 combination, at 0.05 µM
[34] = measured here: with BGB IC20 combination, at 0.5 µM
[35] = measured here: with cisplatin IC20 combination, at 0.5 µM

Calcium-activated potassium channel subunit alpha-1 (Homo sapiens) + Leucine-rich repeat-containing protein 26 (Homo sapiens), sequence (Q2I0M4 whole entry, looked up, one chain of several): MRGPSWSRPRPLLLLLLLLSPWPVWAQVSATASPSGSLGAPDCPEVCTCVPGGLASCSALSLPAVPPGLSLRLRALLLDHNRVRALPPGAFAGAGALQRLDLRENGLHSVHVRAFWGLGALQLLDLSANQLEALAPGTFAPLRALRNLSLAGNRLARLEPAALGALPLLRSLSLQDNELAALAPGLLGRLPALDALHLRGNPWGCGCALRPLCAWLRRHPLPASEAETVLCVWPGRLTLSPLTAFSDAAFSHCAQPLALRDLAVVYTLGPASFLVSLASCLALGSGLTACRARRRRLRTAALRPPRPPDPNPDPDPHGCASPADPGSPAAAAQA

SMILES: CN(C)/N=N/c1nc[nH]c1C(N)=O
- inhibition ([1]; at 0.5 µM): 18.9% (inactive) and 3.21% (inactive)
- inhibition [1, 19]: 0.064% and -13.3%
- inhibition [1, 20]: 3.6% and -43.6%
- inhibition ([2]; at 0.5 µM): 10.1% (inactive) and -20.6% (inactive)
- inhibition [2, 21]: 14.2% and -25.1%
- inhibition [2, 22]: -36.9% and -16%
- inhibition ([3]; at 0.5 µM): 1.6% (inactive) and -18.5% (inactive)
- inhibition [3, 23]: 7.15% and -18%
- inhibition [3, 24]: 1.32% and -19%
- inhibition [3, 25]: 0.111% and -24.2%
- inhibition [3, 26]: -5.49% and -14.5%
- inhibition [4, 27]: 47.3% and 36.9%
- inhibition ([4]; at 0.5 µM): 15.9% (inactive) and 4.03% (inactive)
- inhibition [4, 28]: 53.7% and 25.2%
- inhibition ([5]; at 0.5 µM): -0.79% (inactive) and 0.55% (inactive)
- inhibition [5, 29]: -3.87% and 2.32%
- inhibition [5, 30]: -4.67% and -1.77%
- inhibition ([6]; at 0.5 µM): -1.62% (inactive) and -14.7% (inactive)
- inhibition [6, 31]: -8.23% and -62.9%
- inhibition ([6]; cisplatin combination, at 5 µM): 1.87% and -8.42%
- inhibition [6, 32]: 46.6% and -5.42%
- inhibition ([6]; single agent, at 5 µM): -9.68% and -13.7%
- inhibition ([7]; at 0.5 µM): -1.34% (inactive) and -9.83% (inactive)
- inhibition ([7]; cisplatin combo, at 5 µM): 6.92% and -42.9%
- inhibition [7, 33]: -11.2% and -7.61%
- inhibition [7, 21]: 10.1% and -9.31%
- inhibition ([7]; single agent, at 5 µM): 3.33% and -8.99%
- inhibition ([8]; at 0.5 µM): -2.87% (inactive) and -54.9% (inactive)
- inhibition [8, 34]: -14.8% and -42.6%
- inhibition [8, 35]: 0.906% and -63.6%
- inhibition ([8]; single agent, at 0.05 µM): -1.35% and -67.8%
- inhibition ([8]; single agent, at 5 µM): 10.4% and -50.2%

SMILES: C[C@H]1COc2c(C3(N)CC3)c(F)cc3c(=O)c(C(=O)O)cn1c23
- inhibition ([1]; at 0.5 µM): 2.11% (inactive)
- inhibition [1, 19]: -7.87%
- inhibition [1, 20]: -10.7%
- inhibition ([2]; at 0.5 µM): -20.7% (inactive)
- inhibition [2, 21]: -28.1%
- inhibition [2, 22]: -123%
- inhibition ([3]; at 0.5 µM): -24.5% (inactive)
- inhibition [3, 23]: -30.5%
- inhibition [3, 24]: -26.3%
- inhibition [3, 25]: -33.6%
- inhibition [3, 26]: 0.273%
- inhibition [4, 27]: -9.44%
- inhibition ([4]; at 0.5 µM): -1.55% (inactive)
- inhibition [4, 28]: -1.09%
- inhibition ([5]; at 0.5 µM): 5.46% (inactive)
- inhibition [5, 29]: 4.83%
- inhibition [5, 30]: -0.547%
- inhibition ([6]; at 0.5 µM): -36.3% (inactive)
- inhibition [6, 31]: -17.3%
- inhibition ([6]; cisplatin combination, at 5 µM): -31.8%
- inhibition [6, 32]: 22.3%
- inhibition ([6]; single agent, at 5 µM): -28.3%
- inhibition ([7]; at 0.5 µM): -18.8% (inactive)
- inhibition ([7]; cisplatin combo, at 5 µM): -20.9%
- inhibition [7, 33]: -11.8%
- inhibition [7, 21]: -24.3%
- inhibition ([7]; single agent, at 5 µM): -38.1%
- inhibition ([8]; at 0.5 µM): 9.56% (inactive)
- inhibition [8, 34]: -3.27%
- inhibition [8, 35]: 14.1%
- inhibition ([8]; single agent, at 0.05 µM): -13.5%
- inhibition ([8]; single agent, at 5 µM): 10.7%
- log fold change Tl+ flux [9]: -0.0868 (inactive)
- log fold change Tl+ flux [10]: 0.0568 (inactive)
- log fold change Tl+ flux [11]: -0.0452 (inactive)
- log fold change Tl+ flux [12]: -0.037 (inactive)
- log fold change Tl+ flux [13]: 0.00396 (inactive)
- log fold change Tl+ flux [14]: -0.0195 (inactive)
- log fold change Tl+ flux [15]: -0.0326 (inactive)
- log fold change Tl+ flux [16]: -0.0136 (inactive)
- log fold change Tl+ flux [17]: -0.0013 (inactive)
- log fold change Tl+ flux [18]: -0.0265 (inactive)

SMILES: O=C(O)P(=O)(O)O
- inhibition ([1]; at 0.5 µM): -11.3% (inactive)
- inhibition [1, 19]: -27.2%
- inhibition [1, 20]: -24%
- inhibition ([2]; at 0.5 µM): -19.3% (inactive)
- inhibition [2, 21]: -14.2%
- inhibition [2, 22]: -18.5%
- inhibition ([3]; at 0.5 µM): -30.5% (inactive)
- inhibition [3, 23]: -34.2%
- inhibition [3, 24]: -30.6%
- inhibition [3, 25]: -45.7%
- inhibition [3, 26]: -24.2%
- inhibition [4, 27]: -19.2%
- inhibition ([4]; at 0.5 µM): -15.7% (inactive)
- inhibition [4, 28]: -10.9%
- inhibition ([5]; at 0.5 µM): 0.14% (inactive)
- inhibition [5, 29]: 1.18%
- inhibition [5, 30]: -8.98%
- inhibition ([6]; at 0.5 µM): -21.4% (inactive)
- inhibition [6, 31]: -13.9%
- inhibition ([6]; cisplatin combination, at 5 µM): -72.5%
- inhibition [6, 32]: 11.4%
- inhibition ([6]; single agent, at 5 µM): -13.1%
- inhibition ([7]; at 0.5 µM): -28.6% (inactive)
- inhibition ([7]; cisplatin combo, at 5 µM): -9.59%
- inhibition [7, 33]: -13.4%
- inhibition [7, 21]: -44.4%
- inhibition ([7]; single agent, at 5 µM): -27.5%
- inhibition ([8]; at 0.5 µM): -83.7% (inactive)
- inhibition [8, 34]: -15.5%
- inhibition [8, 35]: -118%
- inhibition ([8]; single agent, at 0.05 µM): -51.7%
- inhibition ([8]; single agent, at 5 µM): -82.1%
